38 compounds from the supplement of paper PMC5641865, “A screen for kinase inhibitors identifies antimicrobial imidazopyridine aminofurazans as specific inhibitors of the Listeria monocytogenes PASTA kinase PrkA” (The Journal of Biological Chemistry, 2017) can be followed below.

Structures can show the parent of a compound that is named as a salt. ± gives the standard deviation of the averaged measurements.
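Note: End-point A600 read in BHI broth at 37 °C with 2% DMSO, inhibition computed as (1 − OD with compound plus ceftriaxone ÷ OD with ceftriaxone only) × 100.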

The test system of the assay is Listeria monocytogenes 10403S. Description: growth inhibition relative to ceftriaxone-alone control; higher = stronger potentiation of ceftriaxone growth inhibition. The following applies: 10 µM; ceftriaxone 1 ug/ml; 12 h.
Regarding `CC(=O)Nc1cccc(C#Cc2cncnc2Nc2ccc(OCc3cccc(F)c3)c(Cl)c2)n1`, the growth inhibition was -0.967 ± 4.2%.
Consider `COc1cc2ncn(-c3cc(OCc4ccccc4C(F)(F)F)c(C(C)=O)s3)c2cc1OC`, for which the growth inhibition came out at 11.2 ± 1.6%.
The figure for `CN1CCC(C(=O)Nc2n[nH]c3nnc(-c4ccccc4)cc23)CC1` is 17.5 ± 11%; for `CNC(=O)c1cc(Oc2ccc(NC(=O)Nc3ccc(Cl)c(C(F)(F)F)c3)c(F)c2)ccn1` [Regorafenib (BAY 73-4506)] it is 85.5 ± 3.7%.
The figure for `O=C(Nc1c[nH]nc1-c1nc2ccc(CN3CCOCC3)cc2[nH]1)NC1CC1` is 55.7 ± 25%; for `COc1ccc2c(Oc3ccc(NC(=O)c4c(C)n(CC(C)(C)O)n(-c5ccccc5)c4=O)nc3)ccnc2c1` it is 28.9 ± 13%; for `CN(c1ncccc1CNc1nc(Nc2ccc3c(c2)CC(=O)N3)ncc1C(F)(F)F)S(C)(=O)=O` it is 41.8 ± 28%.
The figure for `CCOc1nccc2c1nc(-c1nonc1N)n2CC` is 13.6 ± 0.53%.
For the compound `COc1cccc(-n2ncc3c(N/N=C/c4ccc(C)cc4)ncnc32)c1`, the growth inhibition is -9.19 ± 0.67%.
The figure for `CCCN1CCCC(c2ccc(Nc3nc(Nc4cc(F)ccc4C(N)=O)c4cc[nH]c4n3)c(OC)c2)C1` (stereo not drawn) is 1.46 ± 6.2%; for `CNC(=O)c1ccccc1Sc1ccc2c(/C=C/c3ccccn3)n[nH]c2c1` [Axitinib] it is -11.8 ± 14%; for `CCS(=O)(=O)c1ccc(OC)c(Nc2ncc(-c3cccc(OC)c3)o2)c1` it is -9.19 ± 17%.
The figure for `Cc1ccc(C(=O)Nc2cccc(C(F)(F)F)c2)cc1Nc1nc(-c2cccnc2)nc2c1cnn2C` is -1.9 ± 16%.
The figure for `COc1ccc(-c2nn3ncccc3c2-c2ccnc(Nc3cccc(C(F)(F)F)c3)n2)cc1` is 2.98 ± 4.9%; for `O=C1NC(=O)C(c2ccc(Cl)cc2)=C1Nc1ccc(Cl)c(C(=O)O)c1` it is 6.2 ± 5.4%; for `COc1cccc(-n2ncc3c(N/N=C/c4ccncc4)ncnc32)c1` it is -5.6 ± 4.6%.
`CCS(=O)(=O)c1ccc(OC)c(Nc2ncc(-c3cccc(-c4ccccc4F)c3)o2)c1`: the growth inhibition is 2.03 ± 2.4%.
The figure for `CNC(=O)c1cc(-c2ccc(F)cc2)cc(-c2ccc(S(=O)(=O)N3CCCC3)cc2)c1N` is -4.95 ± 15%; for `Nc1ccc(C(=O)Nc2cccc(-c3nc(N4CCOCC4)c4oc5ncccc5c4n3)c2)cn1` it is 31.1 ± 1.6%.
For the compound `Cc1cccc(Nc2ncc(-c3ccccc3)o2)c1`, the growth inhibition was -0.369 ± 0.46%.
In the case of `CCN1CCN(c2ccc(Nc3cc(N(C)C(=O)Nc4c(Cl)c(OC)cc(OC)c4Cl)ncn3)cc2)CC1`, the growth inhibition came to 12.2 ± 5.4%.
`Nc1ncnc2c1c(-c1cnc3[nH]ccc3c1)nn2C1CCCC1`: the growth inhibition came out at 42.9 ± 23%.
The figure for `NS(=O)(=O)c1cccc(-c2ccc3c(NC(=O)C4CC4)n[nH]c3c2)c1` is 0.81 ± 3.7%; for `CS(=O)(=O)Nc1ccc(-c2ccc3c(NC(=O)C4CC4)n[nH]c3c2)cc1` it is 38.6 ± 43%; for `CNC(=O)Nc1ccc(-c2nc(N3CC4CCC(C3)O4)c3cnn(C4CCC5(CC4)OCCO5)c3n2)cc1` it is 7.7 ± 6.6%.
The figure for `CC1(COc2ccc3c(c2)ncn3-c2ccc3cccc(N4CCC(N)CC4)c3n2)COC1` is 32 ± 14%.
The figure for `NC(=O)Cc1ccccc1Oc1nccc(-c2c(-c3ccc(F)cc3)ncn2C2CCNCC2)n1` is -2.82 ± 0.75%.
On to `CN1CCN(c2cccc(Nc3nc4c(-c5ccc(S(C)(=O)=O)cc5)cccn4n3)c2)CC1`, for which the growth inhibition came to 69 ± 27%.
The figure for `CCn1c(-c2nonc2N)nc2c(C#CC(C)(C)O)nc(OC[C@@H](N)c3ccccc3)cc21` is 71.3 ± 3.1%; for `NS(=O)(=O)c1ccc(N/N=C2\C(=O)Nc3ccc4ncccc4c32)cc1` it is -6.48 ± 3.8%.
For `O=C1NC(=O)C(=Cc2ccc(-c3ccc(F)cc3)o2)S1` (stereo in doubt), the growth inhibition is 31.8 ± 28%.
`CCS(=O)(=O)c1ccc(OC)c(Nc2ncc(-c3cccc(C(C)=O)c3)o2)c1`: the growth inhibition came out at 7.79 ± 2.2%.
The figure for `Cn1cnc(N)c2ncnc1-2` [3-Methyladenine] is 4.53 ± 5.3%.
As for `COc1ncc(-c2ccc3nccc(-c4ccnnc4)c3c2)cc1NS(=O)(=O)c1ccc(F)cc1F`, the growth inhibition came to 12.8 ± 7.8%.
The figure for `CCS(=O)(=O)c1ccc(OC)c(Nc2nccc(N(C)c3ccc4c(C)n[nH]c4c3)n2)c1` is 0.981 ± 2.5%.
The figure for `Cc1ccc(Nc2nccc(N(C)c3ccc4c(C)n(C)nc4c3)n2)cc1S(N)(=O)=O` [Pazopanib HCl] is 20.4 ± 13%; for `[O-][S+]1CCN(Cc2ccc(-c3ccc4ncnc(Nc5ccc(OCc6ccccc6)c(Cl)c5)c4c3)o2)CC1` it is 2.22 ± 6.4%.
With `Cn1cnc2c(F)c(Nc3ccc(Br)cc3Cl)c(C(=O)NOCCO)cc21` [AZD6244 (Selumetinib)], the growth inhibition was determined as 0.682 ± 22%.
